Hits are enriched below; roughly 12% of the tested compounds scored in any of these assays.
WT yeast gro inh: growth inhibition of WT yeast, mitochondrial fusion screen | inhibition, % at 10 µM | mitochondrial fusion phenotypic screen, WT strain | 190,000 tested, 2.1% active; in the data active = inhibition above about 58%; tested in S. cerevisiae
Insulin prom up: MIN6 insulin promoter up-regulation; MIN6 insulin promoter-GFP reporter, high-content imaging; stronger effect = higher value; z-score at 5 µM; 190,000 tested, 0.3% active; AID 1625;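 active = z-score above 3 at 5 µM with at least 500 cells counted in the well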
L major viab: inhibitors of Leishmania major promastigote growth | Leishmania major promastigotes, resazurin fluorescence viability | inhibition, % at 10 µM | 200,000 tested, 9% active | AID 1063; in the data active = inhibition above about 50%;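 also: promastigotes grown with compound for 44 hours at 28 °C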
ROMK primary: modulates human ROMK potassium channel activity. Tet-inducible ROMK, thallium flux fluorescence; actives lie on both sides. B-score at 10 µM. 130,000 tested, 2% active. AID 1918;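 active = signal ratio slope over the read window, or its plate-corrected B-score, at least 3 SD from the plate mean, either direction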;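 also: B-score of the F/F0 ratio slope over 7 to 12 s after thallium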
Insulin prom inh: TRM-6 insulin promoter activity inhibition | TRM-6 cells (human fetal islet line), insulin promoter-eGFP reporter, imaging; reporter expression induced with tamoxifen | inhibition, % at 2 µM | 130,000 tested, 0.9% active;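 active = inhibition above the mean plus 3 SD, with well images judged a real hit on visual review, cut at about 60% in these data, passing the limit was not always enough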
Cl transport mod: modulates chloride dependent transport by human KCC2. 190,000 tested, 2.2% active. KCC2 cells, thallium flux FluoZin-2 fluorescence. B-score of Tl+ flux slope (higher = more flux/activation; lower = inhibition) at 10 µM. Q9H2X9;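 active = thallium flux slope and its plate-corrected score both differing from the plate sample mean at a set confidence after two filtering rounds, in either direction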;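 also: slope of fluorescence scaled to starting intensity during 10 to 20 s after thallium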
Target sequence (Q9H2X9 whole entry, looked up): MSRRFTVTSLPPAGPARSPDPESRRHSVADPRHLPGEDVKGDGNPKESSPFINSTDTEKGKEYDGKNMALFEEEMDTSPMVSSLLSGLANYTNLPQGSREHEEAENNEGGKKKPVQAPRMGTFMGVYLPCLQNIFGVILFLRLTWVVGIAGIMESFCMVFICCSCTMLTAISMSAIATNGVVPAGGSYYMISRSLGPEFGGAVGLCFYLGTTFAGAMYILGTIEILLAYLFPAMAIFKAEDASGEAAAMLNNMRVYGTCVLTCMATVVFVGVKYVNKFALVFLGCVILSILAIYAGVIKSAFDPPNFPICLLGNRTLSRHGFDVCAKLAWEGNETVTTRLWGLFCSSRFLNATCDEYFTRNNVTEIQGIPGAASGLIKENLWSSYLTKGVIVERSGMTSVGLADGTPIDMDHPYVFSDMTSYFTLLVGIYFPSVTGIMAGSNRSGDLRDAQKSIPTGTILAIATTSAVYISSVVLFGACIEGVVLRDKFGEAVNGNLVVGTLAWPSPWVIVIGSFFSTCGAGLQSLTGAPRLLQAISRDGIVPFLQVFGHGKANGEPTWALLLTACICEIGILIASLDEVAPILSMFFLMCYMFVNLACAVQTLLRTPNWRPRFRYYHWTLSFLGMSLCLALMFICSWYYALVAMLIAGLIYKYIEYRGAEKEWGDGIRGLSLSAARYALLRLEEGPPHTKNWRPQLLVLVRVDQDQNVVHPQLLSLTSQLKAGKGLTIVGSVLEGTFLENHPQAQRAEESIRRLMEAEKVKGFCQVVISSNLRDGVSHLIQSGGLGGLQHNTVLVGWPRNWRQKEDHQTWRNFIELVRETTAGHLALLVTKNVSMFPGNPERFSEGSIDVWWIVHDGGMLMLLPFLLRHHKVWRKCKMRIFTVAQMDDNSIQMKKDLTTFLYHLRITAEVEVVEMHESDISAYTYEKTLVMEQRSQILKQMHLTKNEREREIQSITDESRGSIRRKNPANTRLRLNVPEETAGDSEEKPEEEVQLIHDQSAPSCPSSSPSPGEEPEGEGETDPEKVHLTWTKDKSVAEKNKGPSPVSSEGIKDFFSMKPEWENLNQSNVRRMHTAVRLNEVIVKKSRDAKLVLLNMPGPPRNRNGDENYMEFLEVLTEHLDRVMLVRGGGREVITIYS
Lmaj promast 1uM: blocks Leishmania major promastigote growth at 1 uM, repeat screen. shares compounds with L major viab. L. major promastigote growth, resazurin fluorescence, 48 h. inhibition, % at 1 µM. 1,100 tested, 13% active. AID 1258;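 active = inhibition above about 50% in both repeat tests, limit read from the data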
Each line names hits and unclear results; the compound was inactive in the other large screens (follow-up assays come after a bar, where shown).

Cc1c(N=Cc2c(O)n(Cc3ccco3)c(=O)c3ccccc23)c(=O)n(-c2ccccc2)n1C	none (no result: Cl transport mod)
Oc1ccc2[nH]ccc2c1	L major viab 87.1 (no result: ROMK primary, Insulin prom inh, Cl transport mod) | Lmaj promast 1uM inactive
N#Cc1nc(-c2ccc(Cl)cc2)oc1NCCc1ccccn1	none
COc1ccccc1NC(=O)Cn1nc(-c2ccc(Cl)cc2)c2ccccc2c1=O	L major viab 67.8 (no result: Cl transport mod) | Lmaj promast 1uM inactive
CN1CCc2ccccc2C1C1CCNCC1 (stereo not given)	none
Cc1c(OCc2ccc([N+](=O)[O-])cc2)ccc2c3c(c(=O)oc12)CCC3	none
Cc1cc2nc(C3CCN(Cc4nnnn4Cc4ccccc4)CC3)[nH]c2cc1C	L major viab 91 (no result: ROMK primary, Cl transport mod) | Lmaj promast 1uM inactive
CNC(C)c1cc(OC)ccc1OC (stereo not given)	none (no result: ROMK primary)
Cn1c(=O)n(C)c2cc(NC(=O)CCl)ccc21	none (no result: ROMK primary)
Cc1ccc(-n2nnnc2SCc2ccccn2)cc1C	none (no result: WT yeast gro inh, ROMK primary)
Cc1cc(C)c2c(c1)-c1cc(C)nn1C(c1ccc3c(c1)OCO3)N2 (stereo not given)	L major viab 99.1 (no result: ROMK primary, Insulin prom inh) | Lmaj promast 1uM 76.4
CC(C)(C)c1nn(-c2ccccc2)c2nc(Cl)c(C=O)cc12	L major viab 96 (no result: Insulin prom inh) | Lmaj promast 1uM inactive
CCOC(=O)C1=C(C)NC(=O)NC1c1ccc(Br)s1 (stereo not given)	L major viab 66.4 (no result: Cl transport mod) | Lmaj promast 1uM inactive
O=C(O)c1cccnc1Sc1ccccc1	L major viab 56 | Lmaj promast 1uM inactive
Cc1ccc(-c2nnn(CC(=O)N(c3ccccc3)C(C(=O)NCC3CCCO3)c3ccc(Cl)cc3)n2)cc1 (stereo not given)	none (no result: Insulin prom up, ROMK primary, Cl transport mod)
OCC1(Cc2ccccc2)CCN(C2CCN(c3ccccc3F)CC2)CC1	L major viab 86.0 (no result: Insulin prom inh, Cl transport mod) | Lmaj promast 1uM inconclusive
CC(C)=CCCC(C)CN(C)CCc1ccccn1 (stereo not given)	L major viab 82.9 (no result: ROMK primary, Insulin prom inh) | Lmaj promast 1uM inactive
Cc1ccc(-c2nnc(Sc3nc4ccccc4o3)c3ccccc23)cc1	L major viab 76 (no result: Insulin prom up, Insulin prom inh) | Lmaj promast 1uM inactive
COc1c(/C=N/NC(N)=S)c(C)nn1-c1ccccc1	L major viab 58 | Lmaj promast 1uM inactive
Clc1ccc2[nH]c3c(c2c1)CCc1cn[nH]c1-3	L major viab 54.4 (no result: ROMK primary) | Lmaj promast 1uM inactive
CC(C)(C)n1nnnc1CN(Cc1cccnc1)Cc1ccccc1Cl	L major viab 75 (no result: Insulin prom inh) | Lmaj promast 1uM inactive
CCNC(=S)N/N=C/c1sccc1C	none (no result: Insulin prom up)
COc1ccc(C(=O)CCNc2ccc(F)cc2)cc1	none (no result: WT yeast gro inh, L major viab, Insulin prom inh)
CC(C)=N/N=C(\c1cccc([N+](=O)[O-])c1)C12CN3CN(CN(C3)C1)C2	L major viab 51 | Lmaj promast 1uM inactive
c1ccc(-n2nnnc2-c2cnc(-c3cccnc3)nc2-c2cccs2)cc1	L major viab 95 (no result: Insulin prom up) | Lmaj promast 1uM inactive
Cc1cccc(-n2c(SCc3cc(=O)n4ccsc4n3)nc3ccccc32)c1	L major viab 92 (no result: Insulin prom up, ROMK primary) | Lmaj promast 1uM inactive
Cc1ccc(C23CC4CC(CC(CN)(C4)C2)C3)cc1	L major viab 100 (no result: ROMK primary, Insulin prom inh) | Lmaj promast 1uM inactive
CCOC(=O)c1c(NC(=O)c2ccc(S(=O)(=O)N3CCOCC3)cc2)sc2c1CCN(C)C2	L major viab 68 (no result: ROMK primary) | Lmaj promast 1uM inactive
Cn1nc([N+](=O)[O-])nc1Oc1ccccc1N	L major viab 97 (no result: Insulin prom up) | Lmaj promast 1uM inactive
O=C(Nc1ccc(Cl)cc1)C1CCC(=O)N1Cc1ccccc1Cl (stereo not given)	none (no result: ROMK primary)
Cc1[nH]n(-c2ccccc2)c(=O)c1C(=O)c1cccc(F)c1	none (no result: Insulin prom inh)
Cc1ccc(N=C(NOCc2ccc(Cl)cc2Cl)c2nonc2N)c(C)c1	WT yeast gro inh 68, L major viab 98 | Lmaj promast 1uM inactive
COC(=O)Cn1cnc2sc(C)c(S(=O)(=O)N3CCC(C)CC3)c2c1=O	none
Clc1ccc(-n2nnnc2-c2cnc3ccccc3c2-c2ccccc2)cc1	none (no result: WT yeast gro inh, L major viab, ROMK primary, Insulin prom inh)
Cc1ccc(OCC(=O)Nn2cnnc2)c(Br)c1	none
Cc1ccc2cccc(OCC(=O)Nc3ccc(N4CCOCC4)cc3)c2n1	none (no result: Insulin prom up, Insulin prom inh)
O=c1cc(-c2cccc3ccccc23)[nH][nH]1	L major viab 80.0 (no result: Insulin prom up, ROMK primary, Cl transport mod) | Lmaj promast 1uM inactive
CCC(C)NC(=O)CS(=O)(=O)Cc1nc(-c2cccc(OC)c2)oc1C (stereo not given)	none (no result: ROMK primary, Insulin prom inh)
CC(C)OC(=O)c1cccc(C(=O)OCc2ccco2)n1	L major viab 50 (no result: Insulin prom inh) | Lmaj promast 1uM inactive
CC12C(=O)N(Cc3ccco3)C(=O)C1C1c3ccccc3C2c2ccccc21 (stereo not given)	none (no result: Insulin prom inh)
O=C/C(=C\Nc1ccccn1)c1nc2cc(Cl)ccc2o1	L major viab 72 (no result: Insulin prom up, ROMK primary) | Lmaj promast 1uM inactive
CC1(C)CC(=O)C2=C(C1)Oc1ncn(CCO)c(=N)c1C2c1ccccc1 (stereo not given)	none (no result: Cl transport mod)
Cc1cc(C)cc(N(CC(=O)NCc2ccc3c(c2)OCO3)C(=O)CCC(=O)Nc2ccccn2)c1	none (no result: ROMK primary, Insulin prom inh)
Cc1nc(-c2ccccc2)sc1-c1nc(-c2ccncc2)ncc1S(=O)(=O)c1ccccc1	WT yeast gro inh 78, L major viab 58 (no result: Insulin prom inh, Cl transport mod) | Lmaj promast 1uM inactive
Fc1ccc(Sc2ccccc2CNC2=NCCN2)cc1	WT yeast gro inh 79, L major viab 100 (no result: Cl transport mod) | Lmaj promast 1uM inactive
COc1ccc(NS(=O)(=O)c2cc(NC(=O)c3nc4nc(C)cc(C)n4n3)ccc2C)cc1	L major viab 72 (no result: Insulin prom inh) | Lmaj promast 1uM inactive
Cc1c(C(=S)NC(=O)C2CC2)c(=O)n(-c2ccccc2)n1C	none (no result: Insulin prom up)
C1CCC(OCCN2CCN(CCOC3CCCCC3)CC2)CC1	L major viab 94.5 (no result: ROMK primary) | Lmaj promast 1uM inactive
O=C(NCc1ccco1)c1ccccc1-c1ccc(C(F)(F)F)cc1	none (no result: ROMK primary)
O=C1OC(Nc2ccc3c(c2)OCO3)c2ccccc21 (stereo not given)	L major viab 59.7 (no result: Cl transport mod) | Lmaj promast 1uM inactive
Clc1ccc(-c2nnc(Sc3nc4ccccc4o3)c3ccccc23)cc1	L major viab 90 (no result: Insulin prom up) | Lmaj promast 1uM inactive
C=CCNCCOc1ccccc1-c1ccccc1	none
COc1ccc(C(=O)/C=C/c2cn(CN3CCN(C)CC3)c3ccccc23)cc1	L major viab 93.4 (no result: Insulin prom up) | Lmaj promast 1uM inactive
Cc1ccc(NC(=O)c2cc(C)n(-c3ccccc3)c2C)cc1	none (no result: ROMK primary, Insulin prom inh)
Cc1ccccc1Nc1cc2ccccc2c(=O)[nH]1	WT yeast gro inh 65.9, L major viab 52.7 | Lmaj promast 1uM inactive
Cc1ccc(O)c(C(=O)c2cc(C#N)c(=O)n(Cc3ccccc3)c2)c1	none
O=C(Nc1ccc(Br)cc1F)C1CCCN(S(=O)(=O)c2cnc[nH]2)C1 (stereo not given)	none (no result: ROMK primary, Insulin prom inh)
CCSc1nc2cc(OC)c(OC)cc2c(=O)n1CC	none (no result: ROMK primary)
O=C(Cn1cnc2c(nnn2-c2ccccc2)c1=O)N1CCCc2ccccc21	L major viab 52.8 (no result: ROMK primary) | Lmaj promast 1uM inactive
O=C(OCCCC(=O)N1CCOCC1)c1ccccc1	none

Screening results (PubChem)
